# Screens: PubChem, National Center for Advancing Translational Sciences (NCATS)
# IL1B secr inh: blocks inflammasome-driven IL-1 beta release; AID 743279; 360,000 tested, 4.7% active; activity change, % at 57.5 µM; THP-1 LPS/ATP IL-1B secretion, AlphaLISA, 16 h; active compounds read low; in the data active means activity change below about -50%; inconclusive means mostly about -30% to -49%; further: on the % scale 0 is the no-effect control and ±100 the full control effect
#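 THP-1 cells pretreated 1 hr with compounds (up to 57.5 uM final), then stimulated with LPS (250 ng/mL final) plus ATP (1.25 mM final); secreted IL-1B measured by AlphaLISA after 16 hr, decreased signal indicating inhibition.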
# TDP1 cell noCPT: qHTS for Inhibitors of human tyrosyl-DNA phosphodiesterase 1 (TDP1): qHTS in cells in absence of CPT; DT40 Tdp1-/- hTDP1 cells, no CPT, ATP luminescence, 48 h; Potency, µM (highest dose often 46.2 µM), for the others: at the top dose activity change, negative = growth inhibition, usual class: inhibitors; 420,000 tested, 15% active; further: potency means the concentration at half of the fitted maximal effect; on the % scale 0 is the no-effect control and ±100 the full control effect; nearly all actives have a fitted effect of over 55% in size
#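 Compound effects on proliferation are scored in DT40 Tdp1-/-;hTDP1 cells in the absence of CPT. ATP levels (CellTiter-Glo luminescence) are recorded after a ≥48 hr, 37 °C incubation.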
# TGFb SMAD3 inh: inhibitors of TGF-b signaling; HepG2 CAGA-GFP TGF-b/SMAD3 reporter, GFP fluorescence, 18 h; TGF-beta stimulated, 500 pg/mL final; Potency, µM (doses to about 46.1 µM), for the others: top-dose activity, negative = inhibition, hits mostly inhibitors; 410,000 tested, 1.2% active; further: potency means the concentration at half of the fitted maximal effect; on the % scale 0 is the no-effect control and ±100 the full control effect; nearly all actives have a fitted effect of over 65% in size
#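 Smad-responsive CAGA-GFP expression was quantified in HEPG2 cells exposed to compounds and 500 pg/mL final TGF-beta for 18 h at 37 degrees C; unstimulated wells defined full inhibition.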
# DT40 TDP1 CPT: DT40-hTDP1 cell growth loss with CPT; chicken DT40 Tdp1-/-;hTDP1 cells + 20 nM CPT, ATP luminescence, 48 h; Potency, µM (highest dose often 46.2 µM), for the others: at the highest dose activity change, negative = growth inhibition, hits mostly inhibitors; 420,000 tested, 12% active; further: potency means the concentration at half of the fitted maximal effect; on the % scale 0 is the no-effect control and ±100 the full control effect; nearly all actives have a fitted effect of over 55% in size
#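 Cell growth measured by CellTiter-Glo luminescence after a minimum 48 h, 37 C compound exposure with 20 nM CPT in Tdp1-knockout DT40 cells stably expressing hTDP1, seeded 400/well; qHTS titration format.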
# HepG2 viability: counter-screen for TGF-b inhibitors: cytotoxicity in HepG2 cells; 410,000 tested, 0.76% active; HepG2 CAGA-GFP viability, ATP luminescence, 18 h; Potency, µM (series often up to 46.1 µM), for inactives: top-dose activity change, negative = cytotoxicity, usual class: cytotoxic; further: potency means the concentration at half of the fitted maximal effect
#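 HepG2 CAGA-GFP cells (1000/well, DMEM with 1% FBS) received compound, then TGF-beta at 500 pg/mL final, and were incubated 18 hours at 37 degrees C. Viability was read by CellTiter-Glo luminescence. Media-only wells were set as complete cell-killing and DMSO as no toxicity.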
# TDP1 block: inhibitors of human tyrosyl-DNA phosphodiesterase TDP1 | Q9NUW8 | recombinant TDP1, AlphaScreen DNA substrate cleavage | Potency, µM (titrated, usually from 130 µM), without a hit: top-dose activity change, negative = inhibition, actives largely listed as inhibitors | 350,000 tested, 0.28% active; further: potency means the concentration at half of the fitted maximal effect; on the % scale 0 is the no-effect control and ±100 the full control effect; nearly all actives have a fitted effect of over 40% in size
# Target sequence (Q9NUW8 whole entry, looked up): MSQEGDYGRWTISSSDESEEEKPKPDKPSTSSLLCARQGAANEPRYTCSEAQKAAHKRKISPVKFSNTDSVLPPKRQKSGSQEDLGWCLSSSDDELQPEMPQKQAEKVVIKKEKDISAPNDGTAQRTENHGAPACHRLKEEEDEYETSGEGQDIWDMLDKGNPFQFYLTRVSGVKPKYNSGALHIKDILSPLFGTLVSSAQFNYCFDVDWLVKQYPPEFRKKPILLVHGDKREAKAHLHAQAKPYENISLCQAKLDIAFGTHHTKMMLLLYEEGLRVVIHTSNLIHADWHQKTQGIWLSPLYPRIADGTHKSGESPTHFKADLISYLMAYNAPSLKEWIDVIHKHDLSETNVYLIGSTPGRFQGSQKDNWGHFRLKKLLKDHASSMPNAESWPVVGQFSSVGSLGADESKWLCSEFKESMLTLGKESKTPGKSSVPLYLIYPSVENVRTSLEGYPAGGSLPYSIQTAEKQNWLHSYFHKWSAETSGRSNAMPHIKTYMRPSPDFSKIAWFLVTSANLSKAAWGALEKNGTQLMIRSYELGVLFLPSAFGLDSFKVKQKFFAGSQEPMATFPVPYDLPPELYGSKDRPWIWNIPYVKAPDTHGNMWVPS
#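 Compounds were preincubated with Tdp1 (1 nM final) for 15 min at room temperature before substrate (15 nM final) started a 5 min reaction; beads (10 ug/ml final) were then added for 10 min before AlphaScreen detection.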
# An asterisk follows results filed as active; ? = inconclusive; . = no result shown; ! = not active in a repeat; [ ] = dose if it differs, or a comment. Only some compounds are listed: those with a hit (about 18% of all), similar ones and a draw of the others. Unless noted, the call rests on the fitted dose curve; in most records, active means well fitted curve in the direction sought with a large enough effect; inconclusive means small, poorly fitted or top-dose-only effect, or another doubt; inactive means no such curve, though single readings can be large; an effect the other way counts as inactive or inconclusive.
SMILES,IL1B secr inh,TDP1 cell noCPT,TGFb SMAD3 inh,DT40 TDP1 CPT,HepG2 viability,TDP1 block
CCN(CC)S(=O)(=O)c1ccc(N2CCN(c3cccc(OC)c3)CC2)c([N+](=O)[O-])c1,-13,8.2µM*,?,13µM*,-25%,6%
CCc1nc2c(OCCC3CCCCC3)cccn2c1N(C)C(=O)C(C)C,?,?,?,13µM*,-33%,.
COc1ccc2[nH]c3c(N4CCN(Cc5ccc6c(c5)OCO6)CC4)ncnc3c2c1,?,23µM*,?,15µM*,-44%,9%
CCOC(=O)C1=C(Cc2ccc(Cl)cc2)C(=O)c2ccccc2C1=O,-89*,4.6µM*,?,4.6µM*,11µM*,5%
COc1ccc(N(CCCN2C(=O)c3cccc4cccc(c34)C2=O)C(=O)c2cccs2)cc1,31,?,-4%,?,-22%,3%
O=C(CCC1CCCCC1)NCCN1C2=NC[C@H](Cc3ccccc3)N2C[C@H]1Cc1ccc(O)cc1,-24,18µM*,?,21µM*,-36%,8%
Cc1cc(C)cc(NC(=O)C2CCN(c3cc(C)nc4c(-c5ccc(Cl)cc5)c(C)nn34)CC2)c1,.,-6%,-2%,4%,6%,-1%
Cc1ccccc1-n1c(SCc2cc(=O)n3ccccc3n2)nc2[nH]ncc2c1=O,0,-27%,0%,?,-10%,9%
COc1ccc(Cl)cc1C(Nc1cccnc1)c1ccc2cccnc2c1O (stereo not given),-66*,?,?,?,-9%,.
CC1=NN(C2=NS(=O)(=O)c3ccccc32)C(C)(O)C1 (stereo not given),21,0.37µM*,0%,0.41µM*,-6%,.
CCC(C)(C)C1CCC2(CC1)NC(=O)N(CC(=O)N1CCN(c3ccccc3OC)CC1)C2=O (stereo not given),-13,21µM*,-3%,21µM*,5%,.
CO[C@@H]1COC(=O)CC=C[C@@H](C)[C@@H]2C=C[C@@H](O)[C@@H](COC(=O)C/C=C\[C@H]1C)O2,.,.,.,.,.,7%[21 µM]
CC(C)(C)/C(O)=C(/C#N)c1nc2ccccc2[nH]1,-2,?,17%,?,4%,8%
O=C(c1ccc2c(c1)OCO2)N1CCc2ccccc2C1,28,?,1%,?,-7%,4%
Cc1c(OCC(=O)NC2CCN(Cc3ccccc3)CC2)ccc2c3c(c(=O)oc12)CCC3,-22,?,-10%,16µM*,0%,1%
COc1ccccc1-n1c(C)c(C(C)=O)c2cc(O)ccc21,0,?,-13%,?,16%,.
CN(C(=O)c1ccc(S(=O)(=O)c2cccc(Cl)c2)c([N+](=O)[O-])c1)C1CCCCC1,-106*,5.2µM*,0%,3.7µM*,8%,0%
CCCCOC(=O)/C=C\C(=O)NC(N)=O,-105*,?,?,?,-22%,3%
Cc1nnc(-c2ccc(Oc3ccc(Br)cc3)c([N+](=O)[O-])c2)o1,13,13µM*,-5%,?,-2%,3%
CCc1ccc(N2C=C(C(=O)OC)C(c3cccc4ccccc34)C(C#N)=C2N)cc1 (stereo not given),-10,8.2µM*,.,13µM*,.,.
COc1ccc2[nH]c(=O)c(CN(Cc3cccs3)Cc3nnnn3Cc3ccccc3)cc2c1,-26,?,-1%,?,-34%,8%
Cc1[nH]c2ccccc2c1/C=N/Nc1ccc([N+](=O)[O-])cc1S(=O)(=O)Nc1ccc(Cl)cc1,1,15µM*,-11%,21µM*,-9%,2%
CC(C)(C)OC(=O)N1CCC(c2c(C(=O)N3CCCCC3)cnn2-c2ccc(F)cc2F)CC1,.,?,?,?,4%,3%
CCc1cc(C(=O)N2CCN(c3ccccc3OC)CC2)sc1C,-14,16µM*,-16%,?,2%,2%
CC1CC(C)CN(C(=O)c2ccc(-c3ccc([N+](=O)[O-])cc3)o2)C1 (stereo not given),?,16µM*,-15%,16µM*,-55%,12%
SMILES,IL1B secr inh,TDP1 cell noCPT,TGFb SMAD3 inh,DT40 TDP1 CPT,HepG2 viability,TDP1 block
COCCCNC(=O)C1CCN(Cc2cc3ccccc3n2Cc2ccccc2C)CC1,.,?,?,?,-24%,-2%
Cc1cccc(C)c1NC(=O)C(c1ccc(C#N)cc1)n1c(=O)c(-c2cc3ccccc3[nH]2)nc2ccccc21 (stereo not given),98,9.2µM*,.,12µM*,.,.
CCc1ccc(CN(Cc2ccco2)C(=O)c2cc(-c3ccc(Cl)cc3)on2)cc1,.,15µM*,?,?,4%,6%
NC(N)=N/N=C(\N=Nc1ccccc1)c1cccc2cccnc12,-13,21µM*,?,23µM*,-9%,.
C[C@@]12C(=O)Nc3ccc(F)cc3C(=O)N1[C@H]1c3ccccc3OC[C@@H]1[C@@H]2c1ccccc1,?,-10%,-5%,?,12%,0%
COc1ccccc1OCC(=O)NCC(c1ccc(Cl)cc1)N1CCCCC1 (stereo not given),.,?,-17%,?,-27%,3%
Cc1cc(C)cc(-n2c(C)cc(/C=N/NC(=O)c3cccc([N+](=O)[O-])c3C)c2C)c1,-9,26µM*,-7%,?,4%,10%
CCCCCCn1c(SCC#N)nc2ccccc2c1=O,.,?,12%,?,15%,.
O=C(OCCn1c(=S)sc2ccccc21)c1ccccc1,1,-25%,0%,-5%,3%,.
O=C(COc1ccccc1F)Nc1cc(S(=O)(=O)Nc2cccc(Cl)c2)ccc1O,32,?,?,?,-28%,-1%
C=CCN1CCN(C(=O)CCc2ccccc2)CC1,4,1%,20%,1%,9%,2%
COCCCNC(=O)CC(c1cc(OC)c(OC)c(OC)c1)N1Cc2ccccc2C1=O (stereo not given),.,7%,18%,0%,3%,3%
CSc1ccc(NC(=O)C2(C)CCN2C(=O)c2ccccc2CCc2ccccc2)cc1 (stereo not given),-7,?,8%,?,5%,.
CCN=c1scc(-c2ccc(F)cc2)n1/N=C/c1ccccn1,-51*,16µM*,0%,?,-2%,3%
O=S(=O)(c1ccccc1)N1CCN(S(=O)(=O)c2ccc(F)cc2)CC1,-11,-11%,-3%,1%,-11%,.
CCOc1ccc2c(c1)C(C)=CC(C)(C)N2C(=O)Nc1ccccc1,-8,26µM*,0%,5.8µM*,-21%,8%
